Data on 12 compounds can be found in PubChem BioAssay (NCI).

Where “and” joins values, the source holds several entries; their conditions need not be identical. Equal values may be shown once. The panel holds about 83,000 compounds, 20% with a hit somewhere; the sample as a whole holds those more often.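 Activity criterion: percent growth below 10, measured after cells in 96-well plates were exposed to a single compound concentration for 48 hours.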 Calls of active or inactive are those of the source.

Among the test systems are DU-145 prostate; K-562 leukemia; MALME-3M melanoma; MDA-MB-231 breast; RXF 393 renal; SF-268 CNS; SF-295 CNS; SF-539 CNS; UACC-257 melanoma.
What all share (assay): NCI-60 one-dose screen, 48 h (100 = growth as untreated, 0 = no growth, -100 = all killed)
In a further test the test system is M14 melanoma. Conditions: 10 µM unless noted.

Consider `Cc1c2ccncc2c(C)c2c1[nH]c1ccccc12`, for which the growth with DU-145 prostate (10 µM unless noted) is -97.8% (active); in the test on K-562 leukemia (10 µM unless noted) it was 3.9% (active); with MALME-3M melanoma (10 µM unless noted), -77.8% (active); with MDA-MB-231 breast (10 µM unless noted), -68.9% (active); in the test on RXF 393 renal (10 µM unless noted), -87.3% (active); with SF-268 CNS (10 µM unless noted), -77.1% (active). Further, the growth in the test on SF-295 CNS (10 µM unless noted) is -84.7% (active); in the test on SF-539 CNS (10 µM unless noted), -93.6% (active); with UACC-257 melanoma (10 µM unless noted), -62.1% (active).
For `Oc1ccc(O)c(Cl)c1`, the growth in the test with DU-145 prostate (10 µM unless noted) was 103% (inactive); in the test on K-562 leukemia (10 µM unless noted) it was 89.1% (inactive) and 94.8% (inactive); in the test on MALME-3M melanoma (10 µM unless noted), 106% (inactive) and 103% (inactive); in the test on MDA-MB-231 breast (10 µM unless noted), 67.3% (inactive) and 101% (inactive); in the test with RXF 393 renal (10 µM unless noted), 93% (inactive) and 113% (inactive); in the test on SF-268 CNS (10 µM unless noted) it was 96% (inactive) and 100% (inactive). In addition, the growth in the test on SF-295 CNS (10 µM unless noted) is 103% (inactive) and 118% (inactive); in the test on SF-539 CNS (10 µM unless noted) it was 84.4% (inactive) and 102% (inactive); in the test with UACC-257 melanoma (10 µM unless noted) it was 88.1% (inactive) and 102% (inactive).
As for `COc1ccc2c(c1)c(-c1nc(-c3c[nH]c4ncccc34)cs1)cn2CCCCN1CCOCC1`, the growth in the test with DU-145 prostate (10 µM unless noted) is 48.9% (inactive); in the test with K-562 leukemia (10 µM unless noted) it was -65.2% (active); in the test on MALME-3M melanoma (10 µM unless noted) it was -66.7% (active); in the test on MDA-MB-231 breast (10 µM unless noted) it was 23.4% (inactive); in the test on RXF 393 renal (10 µM unless noted) it was 31.9% (inactive); with SF-268 CNS (10 µM unless noted) it was 52.4% (inactive). Further, the growth with SF-295 CNS (10 µM unless noted) was 13.1% (inactive); in the test on SF-539 CNS (10 µM unless noted), 49.3% (inactive); in the test on UACC-257 melanoma (10 µM unless noted), 79.5% (inactive).
In the case of `O=P(O)(Nc1ccccc1)Nc1ccccc1`, the growth in the test with DU-145 prostate (10 µM unless noted) is 97% (inactive); in the test with K-562 leukemia (10 µM unless noted) it was 51.9% (inactive); in the test with MALME-3M melanoma (10 µM unless noted), 94.3% (inactive); with MDA-MB-231 breast (10 µM unless noted), 109% (inactive); in the test with RXF 393 renal (10 µM unless noted) it was 93.9% (inactive); with SF-268 CNS (10 µM unless noted), 102% (inactive). The values for the growth in the test on SF-295 CNS (10 µM unless noted), in the test on SF-539 CNS (10 µM unless noted) and in the test on UACC-257 melanoma (10 µM unless noted) were 96.1% (inactive), 91.6% (inactive) and 89.3% (inactive), respectively.
Consider `CCCCCCCCCCCCCCCC[N+](C)(C)Cc1ccccc1`, for which the growth is 26.7% (inactive) and -40.3% (active) in the test on DU-145 prostate (10 µM unless noted); 15% (inactive) and -22.5% (active) in the test with K-562 leukemia (10 µM unless noted); -25% (active) and -55.5% (active) in the test with MALME-3M melanoma (10 µM unless noted); -41.4% (active) and -70.1% (active) with MDA-MB-231 breast (10 µM unless noted); 0.124% (active) in the test on RXF 393 renal (10 µM unless noted); 0.106% (active) and -74.5% (active) in the test with SF-268 CNS (10 µM unless noted). Besides, the growth is 20.6% (inactive) and -28.5% (active) in the test with SF-295 CNS (10 µM unless noted); -61.2% (active) and -99.3% (active) in the test on SF-539 CNS (10 µM unless noted).
With `O=C(O)CCCc1ccc(N(CCCl)CCCl)cc1`, the growth is 111% (inactive) and 98.7% (inactive) in the test with DU-145 prostate (10 µM); -5.07% (active) in the test on DU-145 prostate (75 µM); 103% (inactive) and 58.3% (inactive) in the test on K-562 leukemia (10 µM); 31.8% (inactive) in the test on K-562 leukemia (75 µM); 98.7% (inactive) and 88.9% (inactive) in the test with MALME-3M melanoma (10 µM); 43% (inactive) in the test with MALME-3M melanoma (75 µM). Further, the growth with MDA-MB-231 breast (10 µM) is 99.4% (inactive) and 104% (inactive); in the test on MDA-MB-231 breast (75 µM) it was 93.5% (inactive); in the test with RXF 393 renal (10 µM) it was 106% (inactive) and 87.8% (inactive); in the test on RXF 393 renal (75 µM), 12% (inactive); with SF-268 CNS (10 µM) it was 87.6% (inactive) and 69.9% (inactive); in the test on SF-268 CNS (75 µM), 34% (inactive). Moreover, the growth in the test with SF-295 CNS (10 µM) is 100% (inactive) and 78.8% (inactive); in the test on SF-295 CNS (75 µM), 13.4% (inactive); in the test on SF-539 CNS (10 µM), 87.8% (inactive) and 72.3% (inactive); in the test on SF-539 CNS (75 µM), -40.7% (active); with UACC-257 melanoma (10 µM) it was 104% (inactive) and 73.4% (inactive); in the test on UACC-257 melanoma (75 µM), 28.9% (inactive). Besides, the growth in the test with M14 melanoma was 93.3% (inactive) and 97.1% (inactive).
In the case of `CN(C)c1ccc(C=C2C(=O)NC(=O)NC2=O)cc1`, the growth in the test with DU-145 prostate (10 µM unless noted) was 102% (inactive); in the test on K-562 leukemia (10 µM unless noted), 109% (inactive); with MALME-3M melanoma (10 µM unless noted) it was 96.4% (inactive); with MDA-MB-231 breast (10 µM unless noted), 88.2% (inactive); in the test on RXF 393 renal (10 µM unless noted), 94% (inactive); with SF-268 CNS (10 µM unless noted), 93.5% (inactive). The growth with SF-295 CNS (10 µM unless noted) is 95.5% (inactive); with SF-539 CNS (10 µM unless noted) it was 96.7% (inactive); with UACC-257 melanoma (10 µM unless noted), -19.7% (active).
Turning to `COc1cc(C2C3=C(CCCC3=O)N(CCO)c3cc4c(cc32)CCC4)cc(OC)c1OC` (stereo unspecified), the growth in the test with DU-145 prostate (10 µM unless noted) is 94.1% (inactive); with K-562 leukemia (10 µM unless noted) it was 78.7% (inactive); with MALME-3M melanoma (10 µM unless noted) it was 93.1% (inactive); in the test with MDA-MB-231 breast (10 µM unless noted) it was 82.1% (inactive); in the test with RXF 393 renal (10 µM unless noted), 100% (inactive); with SF-268 CNS (10 µM unless noted), 90.4% (inactive). Besides, the growth with SF-295 CNS (10 µM unless noted) is 99.9% (inactive); in the test on SF-539 CNS (10 µM unless noted), 106% (inactive); in the test on UACC-257 melanoma (10 µM unless noted), 67.2% (inactive).
With `O=C(O)C(F)F`, the growth with DU-145 prostate (10 µM unless noted) is 107% (inactive); in the test on K-562 leukemia (10 µM unless noted), 92.4% (inactive); in the test with MALME-3M melanoma (10 µM unless noted), 102% (inactive); with MDA-MB-231 breast (10 µM unless noted), 98.9% (inactive); in the test on RXF 393 renal (10 µM unless noted), 97.1% (inactive); in the test on SF-268 CNS (10 µM unless noted), 98.9% (inactive). Also, the growth in the test on SF-295 CNS (10 µM unless noted) was 101% (inactive); with SF-539 CNS (10 µM unless noted), 97.1% (inactive).
With `Cc1nnc([S-])o1.[Au+].c1ccc([PH+](c2ccccc2)c2ccccc2)cc1`, the growth with DU-145 prostate (10 µM unless noted) was 62.4% (inactive); in the test with K-562 leukemia (10 µM unless noted), 12.8% (inactive); in the test on MALME-3M melanoma (10 µM unless noted) it was 48.1% (inactive); in the test with MDA-MB-231 breast (10 µM unless noted) it was 61.4% (inactive); in the test on RXF 393 renal (10 µM unless noted) it was -53.8% (active); in the test with SF-268 CNS (10 µM unless noted), 43.4% (inactive). Also, the growth with SF-295 CNS (10 µM unless noted) is 92.1% (inactive); in the test with SF-539 CNS (10 µM unless noted), 67.8% (inactive); in the test with UACC-257 melanoma (10 µM unless noted), 27.9% (inactive).
`C/C=C(/C)C(=O)O[C@H]1CC[C@@]2(C)[C@@H]3CC[C@H]4[C@]5(O)C[C@H](O)[C@@]6(O)[C@@H](CN7C[C@@H](C)CC[C@H]7[C@@]6(C)O)[C@]5(O)C[C@@]42O[C@@]13O`: the growth in the test with DU-145 prostate (10 µM unless noted) was 138% (inactive); with K-562 leukemia (10 µM unless noted), 136% (inactive); in the test on MALME-3M melanoma (10 µM unless noted), 92.7% (inactive); in the test on MDA-MB-231 breast (10 µM unless noted), 130% (inactive); in the test with RXF 393 renal (10 µM unless noted), 108% (inactive); in the test with SF-268 CNS (10 µM unless noted), 116% (inactive). For the same compound, the growth was 100% (inactive) in the test on SF-295 CNS (10 µM unless noted), 111% (inactive) with SF-539 CNS (10 µM unless noted) and 102% (inactive) in the test on UACC-257 melanoma (10 µM unless noted).
As to `O=S(=O)(c1ccc(O)cc1)c1ccccc1O`, the growth in the test on DU-145 prostate (10 µM unless noted) was 111% (inactive); in the test on K-562 leukemia (10 µM unless noted) it was 98% (inactive); with MALME-3M melanoma (10 µM unless noted), 113% (inactive); in the test with MDA-MB-231 breast (10 µM unless noted) it was 98.9% (inactive); in the test with RXF 393 renal (10 µM unless noted) it was 117% (inactive); with SF-268 CNS (10 µM unless noted), 97.3% (inactive). Also, the growth is 112% (inactive) in the test on SF-295 CNS (10 µM unless noted), 103% (inactive) with SF-539 CNS (10 µM unless noted) and 111% (inactive) in the test with UACC-257 melanoma (10 µM unless noted).
